# Compound activity: PubChem, several laboratories
# Cl transport mod = modulators of human KCC2 chloride dependent transport; Q9H2X9; B-score of Tl+ flux slope (higher = more flux/activation; lower = inhibition) at 10 µM; 190,000 compounds, 2.2% hits; KCC2 cells, thallium flux FluoZin-2 fluorescence; AID 1456;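 active = thallium flux slope and its plate-corrected score both differing from the plate sample mean at a set confidence after two filtering rounds, in either direction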;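 note: slope of fluorescence scaled to starting intensity during 10 to 20 s after thallium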
# S1P3 antag = antagonists of human S1P3 receptor. Q99500. CHO S1P3 NFAT-BLA reporter, FRET fluorescence, antagonist mode. inhibition, % at 4.98 µM. 170,000 compounds, 0.27% hits. AID 485;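 active = inhibition above the plate cutoff, the mean inhibition of test wells on that plate plus 3 SD, cut at about 28% in these data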;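 note: cells challenged with S1P at its EC80 of 0.8 µM; blue over green emission ratio from cleaved BLA substrate after 4 h stimulation; 0% = S1P-stimulated wells and 100% = unstimulated DMSO-only wells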
# EP2 modulator = modulates human prostaglandin E2 receptor EP2 signaling; P43116; EP2-expressing cells, cAMP HTRF FRET, PGE2 co-stimulation; induction, % at 25 µM; 260,000 compounds, 0.83% hits;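 active = compounds whose cAMP rise, as percent of the full-agonist control response, exceeds 60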;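 note: rat C6 glioma line stably carrying human EP2 under a CMV promoter; the protocol text gives 20 µM as final concentration; 100% = response of wells given 1 µM PGE2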
# Target sequence (P43116 whole entry, looked up): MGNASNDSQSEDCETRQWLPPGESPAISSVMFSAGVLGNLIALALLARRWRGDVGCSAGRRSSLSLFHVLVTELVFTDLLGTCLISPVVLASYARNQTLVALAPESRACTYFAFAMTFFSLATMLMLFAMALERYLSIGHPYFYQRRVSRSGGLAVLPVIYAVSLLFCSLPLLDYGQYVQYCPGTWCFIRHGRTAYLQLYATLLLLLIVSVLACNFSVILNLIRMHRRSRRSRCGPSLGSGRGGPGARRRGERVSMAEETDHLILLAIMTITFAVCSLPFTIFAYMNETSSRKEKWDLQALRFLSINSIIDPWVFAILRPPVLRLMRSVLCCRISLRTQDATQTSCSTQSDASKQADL
# EP2 antag = blocks the human prostaglandin E2 receptor EP2 | P43116 | C6 glioma cells expressing human EP2, cAMP TR-FRET; cells stimulated with saturating PGE2 | inhibition, % at 25 µM | 260,000 compounds, 0.52% hits | AID 1422;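 active = percent inhibition above 40 after rounding to a whole number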;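 note: rat C6 glioma host cells with rolipram phosphodiesterase inhibitor present; the protocol text gives 20 µM as final concentration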
# KCC2 secondary = confirmation of human KCC2 transport modulators. 3,700 compounds, 15% hits. shares compounds with Cl transport mod. normalised thallium flux (F/F0 slope) at 10 µM. HEK293-KCC2, thallium flux, FluoZin2 fluorescence; active compounds read high. AID 1713;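 active = thallium flux slope above the same plate's solvent-only control mean plus 3 SD; inconclusive = the two replicate wells disagree; inactive = no significant difference from solvent-only control wells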
# KCC2 bumet counter = bumetanide-insensitive thallium flux in KCC2 cells with ouabain, counter-screen; 3,700 compounds, 49% hits; AID 1714; HEK293-KCC2 + bumetanide/ouabain, thallium flux FluoZin2; active compounds read high; shares compounds with Cl transport mod; normalized thallium flux at 10 µM;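 active = thallium entry rate above the same plate's blocked-transporter control wells by more than 3 SD; inconclusive = the two repeat wells disagree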;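 note: raw slope of fluorescence over initial fluorescence between 10 and 20 s after thallium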
# KCC2 sec2 = KCC2 (human) modulation, second secondary assay. AID 1715. shares compounds with Cl transport mod. normalized thallium flux at 10 µM. HEK293-KCC2, thallium flux FluoZin2 fluorescence; actives lie on both sides; F/F0 rise rate, 10–20 s post-thallium. 3,700 compounds, 23% hits;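 active = thallium flux slope more than 3 SD above or below the plate's solvent-only control mean, mostly below; inconclusive = the two repeat wells disagreed; inactive = no significant shift from solvent-only controls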;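 note: raw slope with 0.1% DMSO as baseline and bumetanide as block control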
# HEK293 Tl flux = acts in parental HEK cells, KCC2 counter-screen. shares compounds with Cl transport mod. HEK293 parental cells, thallium flux FluoZin2, ouabain; baseline-ratio fluorescence slope, 10–20 s after thallium. thallium flux rate (normalised fluorescence) at 10 µM. 3,700 compounds, 46% hits. AID 1716;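 active = thallium flux rate significantly above the same plate's solvent-only control wells, beyond their mean plus 3 SD; inconclusive = the two replicate wells gave conflicting results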
# KCC2 retest ouab = modulates human KCC2 on retest with ouabain. HEK293-KCC2, thallium flux FluoZin2 fluorescence; bidirectional: low = inhibitor, high = activator. raw Tl+ flux slope (below DMSO = inhibition, above = activation) at 10 µM. shares compounds with Cl transport mod. AID 1717. 3,700 compounds, 48% hits;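 active = thallium flux slope beyond 3 SD from same-plate DMSO control mean in most replicates, usually higher, sometimes lower; inconclusive = repeat tests gave conflicting results; inactive = no significant difference from controls in most replicates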;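 note: slope of initial-normalized fluorescence between seconds 10 and 20 after thallium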
# HEK counter2 = parental HEK flux effect, counter-screen 2 | HEK293 parental, thallium flux FluoZin-2 fluorescence slope | shares compounds with Cl transport mod | AID 1718 | thallium flux slope at 10 µM | 3,700 compounds, 33% hits;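 active = thallium flux slope above the same plate's solvent-control mean plus 3 SD in both duplicate wells; inconclusive = duplicate wells that disagreed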;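 note: run without ouabain in cells lacking the KCC2 cotransporter; slope of fluorescence scaled to its starting value between 10 and 20 s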
# Starred values were filed as active, the others as inactive; u = inconclusive; x = not tested or not shown. The list is not random: actives were taken first. Their share in the collection is about 3.1%.
SMILES,Cl transport mod,S1P3 antag,EP2 modulator,EP2 antag,KCC2 secondary,KCC2 bumet counter,KCC2 sec2,HEK293 Tl flux,KCC2 retest ouab,HEK counter2
COc1ccc(CCNC(=O)CSc2nnnn2-c2cccc(F)c2)cc1OC,x,x,-2,12,x,x,x,x,x,x
CCCCCCC(=O)NNC(=O)c1c(O)c2ccccc2n(CC)c1=O,5.6*,-25,-36,9,0.0064,0.017*,0.034,0.017*,0.025*,0.016*
Cc1oc(-c2ccc(F)cc2)nc1C(=O)Nc1c[nH]c2ccccc12,x,x,-95,12,x,x,x,x,x,x
CN(Cc1ccccc1)C(=O)COC(=O)c1cc(NS(=O)(=O)c2cccs2)ccc1O,-3.5*,-13,-34,8,0.018,0.0046,0.022*,0.0066,0.014,0.01
COc1ccc(-c2csc(NC(=O)c3cccs3)c2C(=O)O)cc1OC,-3.7*,4,-36,11,0.0076,0.0065,0.036,0.0036,0.016*,0.012
CN(C)S(=O)(=O)c1cccc(NC(=O)c2cc3c(cc2Cl)N2CCCCCC2=NS3(=O)=O)c1,-4.5*,9,-29,8,0.0093,0.0065,0.023*,0.0067,0.014*,0.0091
COC1=C/C(=C/c2c(N)n3cc(C)sc3nc2=O)C=CC1=O,-6.6*,1,-40,13,0.0038*,-0.0015*,0.017*,0.0028*,0.008*,0.006*
CC(CCc1ccccc1)NC(=O)C1CCCN(c2nnc(-n3cccc3)s2)C1 (configuration not stated),-4.4*,6,-27,11,0.0064,0.0049,0.03,0.008,0.015*,0.011
CC[n+]1c(C)oc2ccc(OC)cc21,x,x,16,7,x,x,x,x,x,x
COc1ccc(S(=O)(=O)N(CCc2ccccc2)CC(=O)O)cc1Cl,-3.8*,x,26,12,0.0099,u,0.027*,0.0044,0.017*,0.012
COc1ccc2c(C)cc(SC3CCOC3=O)nc2c1 (configuration not stated),-0.13,-8,21,4,x,x,x,x,x,x
O=C(CSc1nc(-c2ccccc2)nc2ccc(F)cc12)Nc1ccc(C(=O)O)cc1,0.37,9,41,5,x,x,x,x,x,x
N#C/C(=C\c1ccc(-c2ccccc2[N+](=O)[O-])o1)C(=O)Nc1nc(-c2cccs2)cs1,7.7*,-23,-11,21,0.018,0.027*,0.032,0.017*,0.022*,0.016*
O=C(CCN1C(=O)c2ccccc2S1(=O)=O)Nc1nc2c(s1)CCCC2,-3.8*,3,35,7,0.0077,0.0059,0.03,0.0071,0.015*,0.011
COc1cccc(C(=O)CSc2nnc(CNS(=O)(=O)c3ccc(C)cc3)n2C)c1,-4.2*,-14,0,14,0.0099,0.0072,0.032,0.0084,0.024,0.011*
O=C(NCC1CCCO1)C(c1ccncc1)N(Cc1cccs1)C(=O)Cn1nnc(-c2ccc(F)cc2)n1 (configuration not stated),-0.15,-13,-13,12,x,x,x,x,x,x
CCc1ccc(C(=O)NC(=S)Nc2ccc(N3CCOCC3)cc2)cc1,2.4,-15,-22,4,x,x,x,x,x,x
C=CCn1c(SCC(=O)Nc2cccc(Cl)c2)nnc1-c1ccncc1,x,x,-28,10,x,x,x,x,x,x
CCOC(=O)N1CCN(C(=O)c2cc(COc3ccc4ncccc4c3)on2)CC1,-0.71,6,-59,9,x,x,x,x,x,x
Cc1ccc2nc(-c3ccccc3)c(CN3CCOCC3)n2c1,4.3*,-15,3,6,0.0097,0.006,0.035,0.0039,0.021,0.012
O=C(CSc1nc(-c2ccccc2)nc2ccc(F)cc12)Nc1cccc(C(=O)O)c1,59*,-11,15,11,0.0067,0.038*,u,0.048*,0.044*,0.029*
Cc1ccc(/C=C/C(=O)c2ccccc2O)cc1,-0.21,-12,4,7,x,x,x,x,x,x
CC(C)(C)C(=O)Nc1nc2ccc(F)cc2s1,x,x,-46,6,x,x,x,x,x,x
